# Source: PubChem BioAssay
# Only a selection was taken, and hits are over-represented in it overall.
# Methyltransferases: Primary Screen for Target Class Profiling of Small Molecule Inhibitors of Methyltransferases; purified enzyme, MTase-Glo SAH luminescence; active compounds read low; calls only at 40 µM; 3.9% of 25,000 active; AID 1745853, 2022; call rule not given here
#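 Each enzyme was assayed with SAM and its substrate. SAH formation detected by MTase-Glo luminescence; single-point 40 uM screen[…].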
# Starred values were filed as active, the others as inactive; i = inactive; + = active, no number; ! = not active in a repeat. On the % scale 0 is the no-effect control and ±100 the full control effect.
SMILES,Methyltransferases
Cc1ccc(CNC(=O)c2ccc3c(=O)[nH]c4c(C(=O)NC(C)C)sc(=S)n4c3c2)cc1,+
CN1C(=O)c2cc(C(=O)NC3CCCCC3)nn2CC1(C)C(=O)NC1CCCCCC1 (configuration not stated),i
CCOc1ccccc1CN1C(=O)c2cc3ccc(OC)cc3n2CC1(C)C(=O)NC1CCCCC1 (configuration not stated),i
Cc1coc2c1C(=O)C(=O)c1c-2ccc2c1CCCC2(C)C,+
CCC(C)NC(=O)c1ccc2c(=O)n(C)c3nnc(SCc4ccccc4Cl)n3c2c1 (configuration not stated),i
COc1cccc(C(=O)Nc2ccc(-c3ccc(OC)nn3)cc2)c1,i
Clc1ccc(-c2nnn3c2nc(NCc2ccccc2)c2ccccc23)cc1,i
CCOc1cc2oc(=O)cc(-c3ccccc3)c2cc1Cl,i
Cc1ccsc1CCNC(=O)Cn1c(=O)oc2cc(S(=O)(=O)N3CCCC3)ccc21,+
CNC(=O)[C@@H]1CN(C(=O)c2cc3cc(OC)ccc3[nH]2)C[C@H]1COC,i
CC(C)c1ccc(NC(=O)c2cccs2)c(-c2nc3ccccc3[nH]c2=O)c1,i
CC(NCc1cn(CCC(N)=O)c2ccccc12)c1ccccc1-n1cccn1 (configuration not stated),i
CC(C)CCn1c(=O)c2ccccc2n2c(CCC(=O)NCCCN3CCOCC3)nnc12,i
Cn1nc(-c2cccc(F)c2)c(N2CCCC2)c1NC(=O)NCc1ccccc1,i
Cc1ccc(CNC(=O)CCc2nnc3n(Cc4ccccc4)c(=O)c4ccccc4n23)cc1,i
COc1ccc(Cl)cc1NC(=O)N1CCn2c(C)ccc2C1C(C)C (configuration not stated),i
C/C=C(\C)C(=O)O[C@H]1C=CC(=O)O[C@H]1/C=C/[C@@H](O)[C@H](C)O,i
CCCn1c(=O)c2ccc(C(=O)NC(C)C)cc2n2c(SCc3cccc(C)c3)nnc12,i
CC(C)Oc1ccc(CNC(=O)c2cc3n(n2)CC(C)(C(=O)NC2CCCCCC2)N(C)C3=O)cc1 (configuration not stated),i
CCCn1c(=O)c2ccc(C(=O)NCC(C)C)cc2n2c(=O)n(CC(=O)Nc3cccc(Cl)c3)nc12,i
C=C1C(=O)OC2CC(C)=C(C(C)CCCO[C@@H]3O[C@H](CO)[C@@H](O)[C@H](O)[C@H]3O)C(O)C12 (some centres not stated),i
Cc1ccc(C(=O)Cn2nc3n(C(C)C)c(=O)c4ccc(C(=O)NC5CCCCC5)cc4n3c2=O)cc1,i
COc1ccc(C(=O)Nc2cnc(-c3ccc(Cl)cc3)nc2)cc1,i
O=C(CCn1ccc2cc(S(=O)(=O)N3CCCCC3)ccc21)NCc1ccccc1,i
O=C1OCC2(CCN(Cc3c[nH]c4ccccc34)C2)N1Cc1ccccc1 (configuration not stated),i
SMILES,Methyltransferases
CC1(C(=O)NC2CCCCCCC2)Cn2c(ccc2-c2ccco2)C(=O)N1Cc1ccc(Cl)cc1 (configuration not stated),i
CC1(C(=O)NCc2ccc(Cl)cc2)Cn2c(ccc2-c2ccco2)C(=O)N1CCc1cccs1 (configuration not stated),i
CC1CCN(C(=O)Cn2c(=O)oc3cc(S(=O)(=O)N4CCCCC4C)ccc32)CC1 (configuration not stated),i
COc1cccc(CNC(=O)c2cc3n(n2)CC(C)(C(=O)NCc2ccc(F)cc2)N(C)C3=O)c1 (configuration not stated),i
O=C(Cn1ccc2cc(S(=O)(=O)N3CCCC3)ccc21)NCCc1cccs1,i
C=C[C@H]1[C@H](O[C@@H]2O[C@H](CO)[C@@H](O)[C@H](O)[C@H]2O)OC=C(C(=O)OC)[C@H]1C/C=C(/C=O)[C@@H]1C(C(=O)OC)=CO[C@@H](O[C@@H]2O[C@H](CO)[C@@H](O)[C@H](O)[C@H]2O)[C@@H]1C=C,+
COC(=O)c1cc2n(n1)CC(C)(C(=O)NC1CCCCC1)N(c1ccc(C)cc1)C2=O (configuration not stated),i
O=C(O)Cc1c(-c2ccccc2)c2cc(Br)ccc2[nH]c1=O,i
O=S(=O)(c1ccccc1)c1nnn2c1nc(N1CCCCC1)c1ccccc12,i
CCCCCCCOc1cc2c(cc1/C(C)=C/c1ccc(C(=O)O)cc1)C(C)(C)CCS2(=O)=O,+
O=C(NCCc1ccc(Cl)cc1)c1ccc2c(=O)[nH]c3c(C(=O)NC4CCCC4)sc(=S)n3c2c1,+
CN1CCN(CCNC(=O)c2cc3n(n2)CC(C)(C(=O)NC2CCCCC2)N(C)C3=O)CC1 (configuration not stated),i
Cc1cc2c(cc3n2CC(C)(C(=O)NC2CCCCC2)N(Cc2ccccc2Cl)C3=O)o1 (configuration not stated),i
COC(=O)Cn1nc(-c2cccc(OC)c2)c2ccccc21,i
CCOC(=O)c1cc(Nc2ccccc2)c2cc(Cl)ccc2n1,i
COc1ccc(-c2n[nH]n3c2nc(=O)c2ccc(C(=O)NCc4ccc5c(c4)OCO5)cc23)cc1,i
CC(=O)/C=C/C1(O)C(C)=CC(=O)CC1(C)C (configuration not stated),i
COc1c2c(c(C)c3c1C(=O)OC3)OC1(C)CC(O)C34OC(OC)(OC3(C)C)C(O)CC4(C)C1C2 (configuration not stated),i
O=C(O)c1ccc(CC2CCN(Cc3ccccn3)C2)cc1 (configuration not stated),i
O=C(O)C1=CC(=C(c2ccc(O)c(C(=O)O)c2)c2ccc(O)c(C(=O)O)c2)C=CC1=O,+
CN(CCN1C(=O)c2cc3occc3n2CC1(C)C(=O)NC1CCCCCCC1)C1CCCCC1 (configuration not stated),i
CCCn1c(=O)c2ccc(C(=O)NC3CCCC3)cc2n2c(SCC(=O)c3ccccc3)nnc12,i
COC(=O)c1ncn2c1C(=O)N(Cc1ccccc1Cl)C(C)(C(=O)NC1CCCCC1)C2 (configuration not stated),i
Cc1ccc(CCN2C(=O)CSc3c(c4ccccc4n3C)C2C(=O)NCCC(C)C)cc1 (configuration not stated),i
CCC1(CO)CCCN(CCCOc2ccc(C(N)=O)cc2)C1 (configuration not stated),i
COc1cc2c(cc1OC)CN(C(=O)/C=C/c1c(-c3ccccc3)n(C)c3ncccc13)CC2,+
COc1cccc(OC)c1-c1cc(C(=O)N[C@@H](CC(C)C)C(=O)O)nn1-c1ccnc2cc(Cl)ccc12,i
CNC(=O)CN1CCC(Oc2cc3c(Nc4cccc(Cl)c4F)ncnc3cc2OC)CC1,+
C=C1C(=O)OC2CC3(C)C(CC12)C(C)=CC(O)C3OC(C)=O (configuration not stated),+
COc1ccc(CNC(=O)CCc2nnc3n(Cc4ccccc4Cl)c(=O)c4ccccc4n23)cc1,i
